# Hits are enriched below; roughly 2.5% of the tested compounds scored in any of these assays.
# CRFR2-BP ag – agonists of human CRF-binding protein/CRF-R2 receptor complex; 0.46% of 350,000 active; HEK293 CRF-R2/CRF-BP, calcium dye fluorescence (FLIPR); percent of saturating CRF peptide response; activation, % at 13.2 µM;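 active = activation of at least 50%, plus an integration ratio under a set limit after plate pattern correction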;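 also: plate controls were neutral control wells without compound for no effect and CRF at EC100 for full effect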
# CRFBP-R2 block – CRF-BP/CRF-R2 complex antagonism; HEK293 CRF-R2/CRF-BP, CRF-induced calcium fluorescence; inhibition, % at 11.8 µM; 0.59% of 350,000 active; AID 588475;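 active = inhibition of the ligand-induced calcium signal above about 50% at the single tested concentration, limit read from the data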
# Cardio protect – modulators protecting cardiomyocytes from myocardial damage; AID 588492; H9c2 cardiomyocytes, H2O2 injury protection, ATPLite, 2 h; protection from H2O2 cell death, % at 20 µM; 0.63% of 360,000 active;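 active = compounds giving at least 50% protection of heart cells from peroxide-induced death in the single-dose screen, raw or plate-pattern-corrected value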;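 also: 0% = DMSO wells with peroxide and 100% = DMSO wells without peroxide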
# TAG inh – triacylglycerol accumulation inhibition; H9c2 cells, Nile Red lipid (TAG) fluorescence; cells loaded with 200 µM oleic acid; inhibition, % at 12.5 µM; 0.66% of 230,000 active; AID 651582;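 active = pattern-corrected inhibition of lipid staining of at least 50% with the nuclear-stain viability signal not falling by more than 50%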;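 also: 0% = DMSO wells and 100% = triacsin C control wells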
# SKN-1 block – C. elegans SKN-1 inhibition; C. elegans VP596 Pgst-4::GFP/RFP ratio, acrylamide-induced, 24 h; inhibition, % at 21.8 µM; 0.49% of 360,000 active; AID 624304;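 active = interference check ratio from 0.5 to 1.5 plus GFP to RFP signal ratio inhibition reaching or exceeding a fixed threshold, cut at about 30% in these data, passing the limit was not always enough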
# iPSC survival up – hiPSC single-cell survival enhancement | survival enhancement, % at 20 µM | ATPlite luminescence; 100% = ROCK inhibitor wells, 0% = DMSO | 0.044% of 360,000 active; in the data active = survival enhancement above about 18%;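 also: cells exposed to compounds for 16 hours before the ATP read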
# An asterisk follows results filed as active; x = no result shown.
SMILES,CRFR2-BP ag,CRFBP-R2 block,Cardio protect,TAG inh,SKN-1 block,iPSC survival up
Cc1ccc(S(=O)(=O)N2CCCCC2)cc1NC(=O)COC(=O)Cc1cccc(C(F)(F)F)c1,2,-1,-14,x,10,-1
COc1cc2c(cc1NC(=O)Nc1ccc(C)cc1)oc1ccccc12,0,5,1,26,8,-3
COc1ccc(-c2cc(C(=O)O)c3c(C)nn(-c4ccccn4)c3n2)cc1,0,14,x,x,x,x
CC(C)(Cc1cccc(CC(C)(C)C(=O)O)c1)C(=O)O,1,-4,2,-17,-3,3
CCCc1nc2ccccc2c(=O)n1/N=C/c1ccccc1O,-3,-6,56*,-2,21,-1
N#C/C(=C\c1ccc(N2CCCCC2)o1)C(N)=O,36,-25,-1,-21,26,2
O=C(CNS(=O)(=O)c1ccc([N+](=O)[O-])cc1)N/N=C\c1ccc(O)cc1,65*,-26,22,x,12,0
CCCCCCn1c(=O)[nH]c2nc3cc(N)c(C)cc3nc2c1=O,325*,-228,21,x,-29,-3
N#CC(C#N)=C1C=C2C=C(N3CCOCC3)CCC2CC1 (stereo unspecified),248*,-266,10,-108,-62,0
CC(=O)C1=CCC(c2ccc(Cl)cc2)N(S(=O)(=O)c2ccccc2C)C1 (stereo unspecified),x,x,-1,x,4,2
COc1cnc(-c2cccc(C(F)(F)F)c2)c(NC(=O)c2cc3ccccc3s2)n1,x,x,-8,-4,-2,-2
CN1CCN(S(=O)(=O)c2ccc(NS(=O)(=O)c3ccccc3)cc2)CC1,-2,19,2,14,-2,0
COc1cccc(/C=C2\C(=O)C(=O)c3ccccc32)c1,-3,76*,0,x,-1,0
CCc1ccc(CN(C)CC(=O)Nc2sccc2C#N)cc1,3,-15,-7,x,16,-1
C[C@H](CO)N1C[C@H](C)[C@@H](CN(C)C(=O)Nc2ccc3c(c2)OCO3)Oc2c(NC(=O)Nc3ccc(C(F)(F)F)cc3)cccc2C1=O,2,-11,86*,27,8,-2
Oc1ccc2ccccc2c1C=NCc1ccccc1,-2,5,48,0,-1,0
CCCCn1c2nc3ccccc3nc2c2c(=O)n(CCC)cnc21,2,0,13,18,-2,-2
COc1cc(Nc2ncc3c(n2)CCN(C(=O)Nc2ccc(C(C)C)cc2)C3)cc(OC)c1OC,x,x,10,33,2,0
COCCNS(=O)(=O)c1ccc(Cl)c(C(=O)NC2CCN(Cc3ccccc3)CC2)c1,0,4,-8,x,14,0
Clc1ccc(-c2cc(CSc3ccccc3)on2)cc1,4,-42,-22,-31,45*,0
Nc1sc(Cc2ccccc2)cc1C(=O)c1c(-c2ccccc2)[nH]c2ccccc12,x,x,x,x,14,x
COC(=O)C1=C(C)N(Cc2ccccc2)C(=NCC(C)C)N[C@H]1c1ccccc1,14,-24,x,x,x,x
CC(=O)[C@]1(O)Cc2c(O)c3c(c(O)c2[C@@H](O[C@H]2C[C@H](N)[C@H](O)[C@H](C)O2)C1)C(=O)c1ccccc1C3=O,212*,-196,x,x,x,x
Cc1cc(N2CCCC2)ccc1/C=C1\NC(=S)N(C)C1=O,169*,-197,-7,x,43*,1
CC(OC(=O)Cc1n[nH]c(=O)c2ccccc12)C(=O)Nc1ccc(Cl)cn1 (stereo unspecified),-2,3,58*,x,13,0
SMILES,CRFR2-BP ag,CRFBP-R2 block,Cardio protect,TAG inh,SKN-1 block,iPSC survival up
CC(C)c1nc(-c2ccc([N+](=O)[O-])cc2)cs1,-3,-9,-8,x,53*,0
COc1ccc(C(=O)N/N=C(\c2ccccc2)c2ccccn2)cc1,-4,40,60*,6,7,0
O=C(Nc1ccc(N2CCN(c3ccccc3)CC2)c(F)c1)C1CC1,1,58*,-4,-55,-3,0
CCn1c(=O)c(C)nn2c3ccccc3nc12,1,-7,11,-7,35*,1
COc1ccc(CNC(=O)CCn2c(C)csc2=O)cc1,0,-5,10,5,-2,1
Cc1cccc(NC(=O)CNC(=O)COc2cc(F)ccc2[N+](=O)[O-])c1C,-1,-11,3,-25,11,0
COc1cccc2c1C(=O)c1c(O)c3c(c(O)c1C2=O)C[C@@](O)(C(=O)CO)C[C@@H]3O[C@H]1C[C@H](N)[C@@H](O)[C@H](C)O1,60*,-113,-2,43,68,-5
CCOc1cc(-c2cc(-c3ccc(N)cc3)nc(N)c2C#N)ccc1O,-2,10,116*,-6,0,2
CCCCCCc1cc2cc(C(=O)Nc3ccccc3)c(=O)oc2cc1O,39,-2,-10,x,9,0
COC(=O)c1nc(-c2ccccc2)oc1N(C)C,-2,30,-4,19,32*,-1
O=C(COc1ccccc1)NCc1ccco1,4,65*,2,-13,-1,6
O=C(CCc1nc2ccccc2[nH]c1=O)OCC(=O)N1CCc2ccccc21,0,6,8,28,7,0
COc1ccc(C(=O)/C(C#N)=N/Nc2cccc([N+](=O)[O-])c2)cc1,28,57*,-26,-14,-2,2
c1ccc(N=Nc2ccc(C3=NCCO3)cc2)cc1,4,18,-21,15,53*,-4
O=C(Nc1ccccn1)C1CCN(S(=O)(=O)c2ccc3ccccc3c2)CC1,0,59*,-3,-14,14,0
Cc1c(C(=O)Nc2ccc3nc(N4CCOCC4)sc3c2)oc2ccccc12,0,-1,58*,49,29,0
CC1CC(C)(C)CC2(C1)NC(=O)N(CC(=O)N1CCN(Cc3ccc(C#N)cc3)CC1)C2=O (stereo unspecified),-1,0,-6,-26,-15,0
COc1ccc(C2CC(c3ccccc3F)=NN2c2ccc(S(N)(=O)=O)cc2)cc1 (stereo unspecified),-1,0,12,-6,-1,-1
CCOc1ccc(CN2CCNC(=O)C2CC(=O)NCc2csc(C(C)C)n2)cc1 (stereo unspecified),0,1,-5,x,-4,1
COc1ccccc1CNC(=O)C1CCC(CNS(=O)(=O)c2ccc(C)cc2)CC1 (stereo unspecified),-1,-6,-2,x,-11,0
CC(C)N1CC2(CC(c3ccccc3C(F)(F)F)=NO2)CN1C(=O)c1ccco1 (stereo unspecified),0,-1,-10,-5,23,-1

# Screening results as filed in PubChem.
